# Experimental data from PubChem BioAssay (Tox21).
# A number with no mark means an inactive call. The call rests on the fitted dose curve; in most records, active means well fitted cell-killing curve with a large enough effect in the repeat runs; inconclusive means weak or mixed curves, or effect the other way; inactive means flat fitted curve, though single readings scatter.
# Experiment: qHTS assay to identify small molecule HDAC inhibitors - cell viability counter screen (AID 1259365); further: nearly all actives have a fitted effect of over 50% in size
# Conditions: HCT-116 viability, CellTiter-Glo ATP luminescence, 2 h; series mostly up to 92.4 µM; activity change, negative = cytotoxicity: at the top concentration
# Description: U.S. Tox21 Program National Center for Advancing Translational Sciences [NCATS] NIH Chemical Genomics Center [NCGC] U.S. Environmental Protection Agency [EPA] National Institutes of Environmental Health Sciences [NIEHS] National Toxicology Program [NTP] U.S. Food and Drug Administration [FDA] Tox21 Assay Overview: Histone deacetylases (HDACs) are a group of epigenetic enzymes that regulate gene expression by histone deacetylation. HDACs are capable of introducing epigenetic modifications and such aberrations contribute to the onset and progression of several human diseases, thus making HDACs a popular therapeutic target. For identifying endogenous class I/II HDAC inhibitors a homogenous, luminogenic HDAC I/II cell based assay was used to measure the relative activity of class I and II HDACs from cells. Wild type HCT-116 cells were used to screen Tox21 compound libraries for identifying class I/II HDAC inhibitors.
# Tox21 Assay Protocol Summary: HCT-116 cells were dispensed at 1,500 per well in 5uL of culture medium into white solid bottom 1536-well plates (Greiner Bio-One, Monroe, NC) using a Multidrop Combi (Thermo Scientific, Waltham, MA) dispenser. The assay plates were incubated at 37 C and 5% CO2 for an overnight, and then 23nL of compounds dissolved in DMSO and positive control were transferred using a Pintool station (Wako, San Diego, CA). The assay plates were incubated at 37C and 5% CO2 for 2hr. After compound treatment, 4uL of CellTiter-Glo reagent (Promega Corporation, Madison, WI) was added to each well of the assay plates using Flying Reagent Dispenser (FRD, Aurora Discovery, San Diego, CA) and incubated the assay plates at room temperature for 30min. The luminescence signal was quantified using a ViewLux plate reader (Perkin Elmer, Shelton, CT).
# On the % scale 0 is the no-effect control and ±100 the full control effect.
row,Compound,"activity change, negative = cytotoxicity"
1,CC(=O)CC(=O)c1ccccc1,0.683%
2,CCCCOc1ccc(CC(=O)NO)cc1,-2.8% [at 42.5 µM]
3,O=C1Nc2cc(Cl)ccc2Oc2ccccc21,-0.935% [at 42.5 µM]
4,O=C(O)c1cn(C2CC2)c2cc(Cl)c(F)cc2c1=O,1.6% [at 42.5 µM]
5,NC1CCN(c2nc3c(cc2F)c(=O)c(C(=O)O)cn3-c2ccc(F)cc2F)C1 (stereo not given),4.63% [at 42.5 µM]
6,CN(C)CCCOc1nn(Cc2ccccc2)c2ccccc12,-2.91% [at 42.5 µM]
7,CCN(CCO)CCCC(C)Nc1ccnc2cc(Cl)ccc12 (stereo not given),0.62% [at 8.39 µM]
8,COC(=O)C(C)=O,0.397%
9,COCCCCCCCCOCCC[Si](C)(O[Si](C)(C)C)O[Si](C)(C)C,0.144%
10,CCCCCCCCCCCCCCCC(=O)OC/C=C(C)/C=C/C=C(C)/C=C/C1=C(C)CCCC1(C)C,3.86%
11,c1ccc(-c2nc[nH]c2-c2ccccc2)cc1,-0.691% [at 42.5 µM]
12,CCOC(=O)C1=C(C)NC(C)=C(C(=O)OC)C1c1cccc([N+](=O)[O-])c1 (stereo not given),-1.68% [at 42.5 µM]
13,CC(=O)SCc1ccco1,2.38%
14,CC(C)(C)c1cc(O)c(C(C)(C)C)cc1O,11.1%
15,O=C(CC(=O)c1ccccc1)c1ccccc1,-9.17%
16,CCCCCCCCCC(=O)OCC,-1.11%
17,Nc1nc(CC(=O)O)cs1,-1.07%
18,COC(Cc1ccccc1)OC,-0.626%
19,NCc1ccccc1,-0.161%
20,O=C(Nc1ccccc1)OCC(CN1CCCCC1)OC(=O)Nc1ccccc1 (stereo not given),-2.29% [at 42.5 µM]

row,Compound,"activity change, negative = cytotoxicity"
1,OCCC1CCCCN1 (stereo not given),1.2%
2,O=C(Cl)c1ccc([N+](=O)[O-])cc1,9.13%
3,CC(Cc1cccc(C(F)(F)F)c1)NCCOC(=O)c1ccccc1 (stereo not given),-9.65% [at 42.5 µM]
4,O=C1[C@H](CC[C@H](O)c2ccc(F)cc2)[C@@H](c2ccc(O)cc2)N1c1ccc(F)cc1,0.972% [at 42.5 µM]
5,CCCCCC(CO)CCC (stereo not given),-1.61%
6,Cc1ccccn1,-0.728%
7,CN(C)C/C=C(/c1ccc(Br)cc1)c1cccnc1,1.52% [at 42.5 µM]
8,CC(C)NCC(O)c1cc(O)cc(O)c1 (stereo not given),2.07% [at 42.5 µM]
9,Cc1cccc(OCCOc2cccc(C)c2)c1,-7.55%
10,NCCCOCCOCCOCCCN,-2.09%
11,CCCC(C)C,9.78%
12,CC(C)(C)C1CCCCC1O (stereo not given),-0.31%
13,C#CCOC(=O)[C@@H](C)Oc1ccc(Oc2ncc(Cl)cc2F)cc1,0.227%
14,O=C(c1ccccc1)c1ccc2n1CCC2C(=O)O (stereo not given),-1.21% [at 42.5 µM]
15,COc1ccc(OC)c(OC)c1,0.279%
16,O=C(Cl)c1c(Cl)cccc1Cl,-4.44%
17,CN1CCN(C2=Nc3cc(Cl)ccc3Nc3ccccc32)CC1,-1.29% [at 42.5 µM]
18,O=C(O)[C@@H]1[C@H]2C[C@H]3c4[nH]c5ccccc5c4CCN3C[C@@H]2CC[C@@H]1O,-1.11% [at 42.5 µM]
19,CC1(C)[C@H]2CC[C@]1(C)[C@H](O)C2,-4.75%
20,O=C(CCN1CCN2CCCC2C1)N1c2ccccc2Sc2ccc(Cl)cc21 (stereo not given),-2.44% [at 19 µM]
